# Reference: PubChem BioAssay
# For some of these results: Entries with a potency or affinity are not part of this list. Calls of active or inactive are those of the source.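 Rule for the calls, unless noted: active = calcium signal rise above buffer-control mean plus 5 SD in both duplicates, and also a hit in the primary screen; inactive = the rest.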
# Assays:
# [1] = system: TRPC4 beta (transient receptor potential cation channel C4), mouse; assay: TRPC4 cation channel opening, retest – cell-based, Fluo4 calcium, HEK293 TRPC4beta/mu-opioid, duplicates, 10 µM, confirmation (AID 2426;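 active = fluorescence ratio normalized to control raised more than 50% in primary screen plus both repeat runs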); details: Fluo4 calcium fluorescence, at 10 µM; stronger effect = higher value
# [2] = system: transient receptor potential cation channel C4 beta (TRPC4), mouse; assay: TRPC4 cation channel opening, second retest – cell-based, second round, Fluo4, HEK293 TRPC4beta/mu-opioid, 1 µM, confirmation (AID 2461;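 active = primary screen active and over 50% activation in each of two duplicate runs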); details: Fluo4 calcium fluorescence, at 1 µM; stronger effect = higher value
# [3] = system: TRPC4 (transient receptor potential cation channel C4 beta), mouse; assay: potentiation of DAMGO EC20 TRPC4 response – cell-based, second round, Fluo-4, HEK293 TRPC4beta/mu-opioid, 1 µM, confirmation (AID 2554;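 active = primary screen hit whose fluorescence ratio, in both repeats, exceeds the weak agonist control mean by 3 SD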); details: DAMGO EC20, Fluo-4 calcium flux, at 1 µM; stronger effect = higher value
# [4] = system: TRPC4 beta (transient receptor potential cation channel C4), mouse; assay: potentiation of DAMGO EC20 TRPC4 response – cell-based, Fluo-4, HEK293 TRPC4beta/mu-opioid, confirmation (AID 2555;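 active = primary screen hit whose calcium fluorescence ratio, in both repeats, exceeds the weak agonist control mean by 3 SD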); details: DAMGO EC20, Fluo-4 calcium flux, at 10 µM; stronger effect = higher value
# [5] = biological target: Short transient receptor potential channel 4 (Mus musculus) (UniProt Q9QUQ5); assay: blockers of DAMGO-evoked TRPC4 calcium flux – cell-based, Fluo4, HEK293 TRPC4beta/mu-opioid, confirmation (AID 2636;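 active = calcium signal cut by more than 3 SD below the full-agonist control yet still positive, in both repeats and the earlier primary screen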); details: at 10 µM; stronger effect = higher value
# [6] = biological target: Short transient receptor potential channel 4 (Mus musculus) (UniProt Q9QUQ5); assay: blockers of DAMGO-evoked TRPC4 calcium flux – cell-based, second round, Fluo4, HEK293 TRPC4beta/mu-opioid, 1 µM, confirmation (AID 2637;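 active = calcium signal ratio cut to more than 3 SD under the fully stimulated control mean yet still positive, in both repeats and the primary screen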;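 for inhibition: percent of integrated ratio relative to wells lacking test compound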); details: at 1 µM; stronger effect = higher value
# [7] = biological target: Short transient receptor potential channel 4 (Mus musculus) (UniProt Q9QUQ5); assay: calcium entry via TRPC4 opening agents – cell-based, HEK293 TRPC4/mu-opioid, Fluo-4 calcium, dose response (AID 434937;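 active = primary screen activator hit with a dose response curve and TRPC4 channel activation at any tested dose; inactive = no activation, no dose response, or not a primary hit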)
# [8] = biological target: Short transient receptor potential channel 4 (Mus musculus) (UniProt Q9QUQ5); assay: potentiation of DAMGO-evoked TRPC4 calcium signal – cell-based, HEK293 TRPC4/mu-opioid, Fluo-4 calcium, EC20 DAMGO, dose response (AID 434941;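 active = earlier screen potentiator hit that boosts the TRPC4 ion channel at some dose, with a dose response; inactive = no potentiation, no dose response, or not a prior hit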;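 note: calcium entry triggered by an EC20 dose of DAMGO at the co-expressed mu-opioid receptor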)
# [9] = biological target: Short transient receptor potential channel 6 (Mus musculus) (UniProt Q61143); assay: TRPC6 blockade by TRPC4 inhibitor hits – cell-based, HEK293, membrane potential dye, duplicate, selectivity assay for TRPC4 inhibitor project, confirmation (AID 434948;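 active = active in primary screen and both duplicates, each dropping signal beyond three positive-control SD with fluorescence still positive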); details: HEK293 TRPC6, membrane potential dye fluorescence, at 10 µM, stimulated with maximal-effect acetylcholine; stronger effect = higher value
# [10] = biological target: Short transient receptor potential channel 6 (Mus musculus) (UniProt Q61143); assay: TRPC6 opening by TRPC4 activator hits – cell-based, HEK293, membrane potential dye, duplicate, selectivity assay for TRPC4 activator project, confirmation (AID 434950;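 active = membrane potential signal rise above negative control mean plus 3 SD in both duplicates, also active in the earlier TRPC4 screen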); details: HEK293 TRPC6, membrane potential fluorescence, at 10 µM; activation: stronger effect = higher value; outcome: activation
# [11] = biological target: Short transient receptor potential channel 6 (Mus musculus) (UniProt Q61143); assay: positive modulators of mouse TRPC6 channel – HEK293 cells, membrane potential dye, duplicate, selectivity assay for TRPC4 potentiator project, confirmation (AID 434952;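 active = compound raising the membrane signal above positive-control mean plus 3 SD in both repeats, and a primary screen hit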); details: HEK293 TRPC6, membrane potential dye fluorescence, at 10 µM, maximal acetylcholine added after compound; stronger effect = higher value
# [12] = biological target: Short transient receptor potential channel 4 (Mus musculus) (UniProt Q9QUQ5); assay: calcium flux activators in TRPC4/5HT1a cells, counter-screen for TRPC4 activator project, cell-based, second counter screen, HEK293 TRPC4/5HT1a, Fluo-4 (AID 434977); details: Fluo-4 calcium flux, at 10 µM; stronger effect = higher value
# [13] = serotonin-gated TRPC4 signal block – cell-based, second counter screen, HEK293 TRPC4/5HT1a, Fluo-4, counter-screen for TRPC4 inhibitor project, confirmation (AID 434978;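 active = primary screen active whose calcium signal fell more than 3 SD beyond the full-serotonin control mean in both duplicate plates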;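 for outcome: serotonin given first at submaximal then at maximal dose after compound preincubation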); details: Fluo-4 calcium flux, at 10 µM, serotonin added to trigger calcium flux; stronger effect = higher value
# [14] = system: TRPC4 (mouse), co-expressed with 5HT1a in HEK293; assay: enhancement of serotonin-evoked TRPC4 response – cell-based, second counter screen, HEK293 TRPC4/5HT1a, Fluo-4, counter-screen for TRPC4 potentiator project, confirmation (AID 434979;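 active = signal rise over 3 SD above mean of control wells given weak agonist, in both repeats and first screen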); details: Fluo-4 calcium flux, at 10 µM, serotonin added at its EC20 dose; stronger effect = higher value
# [15] = nonspecific calcium rise without TRPC4 – cell-based, HEK293 mu-opioid receptor line, counter-screen for TRPC4 activator project, confirmation (AID 449723;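 active = hit in primary screen, with calcium signal over 5 SD above buffer well mean in both duplicates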;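 note: counter screen cells carry the mu-opioid receptor alone and lack TRPC4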); details: HEK293 mu-opioid cells, Fluo-4 calcium fluorescence, at 10 µM; stronger effect = higher value
# [16] = nonspecific potentiation of DAMGO calcium response – cell-based, HEK293 mu-opioid receptor line, counter-screen for TRPC4 allosteric potentiator project, confirmation (AID 449724;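 active = calcium signal rise more than 3 SD above the low-dose agonist control mean, in both duplicate plates and the primary screen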); details: HEK293 mu-opioid receptor cells, Fluo-4 calcium flux, at 10 µM, compound added before EC20 DAMGO stimulus; stronger effect = higher value
# Chain of Short transient receptor potential channel 4 (Mus musculus) (Q9QUQ5 whole entry, looked up): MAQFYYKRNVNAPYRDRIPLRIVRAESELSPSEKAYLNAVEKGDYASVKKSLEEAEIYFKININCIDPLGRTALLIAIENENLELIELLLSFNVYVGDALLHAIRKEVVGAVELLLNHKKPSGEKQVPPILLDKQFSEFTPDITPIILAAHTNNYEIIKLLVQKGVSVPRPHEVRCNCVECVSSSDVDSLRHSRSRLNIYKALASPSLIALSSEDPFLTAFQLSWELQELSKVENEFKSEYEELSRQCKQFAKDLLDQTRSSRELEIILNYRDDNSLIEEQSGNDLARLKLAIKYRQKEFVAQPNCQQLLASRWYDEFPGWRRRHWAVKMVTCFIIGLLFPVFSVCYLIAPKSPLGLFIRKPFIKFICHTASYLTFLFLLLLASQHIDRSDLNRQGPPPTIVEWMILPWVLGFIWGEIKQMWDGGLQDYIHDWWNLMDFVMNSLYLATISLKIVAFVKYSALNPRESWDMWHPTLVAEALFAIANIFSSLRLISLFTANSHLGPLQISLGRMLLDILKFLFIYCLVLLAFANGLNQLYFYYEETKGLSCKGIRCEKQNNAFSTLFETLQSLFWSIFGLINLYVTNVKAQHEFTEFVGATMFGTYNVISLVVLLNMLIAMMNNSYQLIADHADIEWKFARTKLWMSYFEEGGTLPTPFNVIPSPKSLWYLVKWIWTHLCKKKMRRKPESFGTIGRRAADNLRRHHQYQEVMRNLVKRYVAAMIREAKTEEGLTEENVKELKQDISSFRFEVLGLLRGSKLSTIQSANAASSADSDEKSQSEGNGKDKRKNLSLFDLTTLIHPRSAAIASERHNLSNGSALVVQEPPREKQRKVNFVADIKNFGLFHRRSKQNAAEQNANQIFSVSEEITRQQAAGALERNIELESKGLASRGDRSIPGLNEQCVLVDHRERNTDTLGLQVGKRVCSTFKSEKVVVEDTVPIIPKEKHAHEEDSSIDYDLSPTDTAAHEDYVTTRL
# Chain of Short transient receptor potential channel 6 (Mus musculus) (Q61143 whole entry, looked up): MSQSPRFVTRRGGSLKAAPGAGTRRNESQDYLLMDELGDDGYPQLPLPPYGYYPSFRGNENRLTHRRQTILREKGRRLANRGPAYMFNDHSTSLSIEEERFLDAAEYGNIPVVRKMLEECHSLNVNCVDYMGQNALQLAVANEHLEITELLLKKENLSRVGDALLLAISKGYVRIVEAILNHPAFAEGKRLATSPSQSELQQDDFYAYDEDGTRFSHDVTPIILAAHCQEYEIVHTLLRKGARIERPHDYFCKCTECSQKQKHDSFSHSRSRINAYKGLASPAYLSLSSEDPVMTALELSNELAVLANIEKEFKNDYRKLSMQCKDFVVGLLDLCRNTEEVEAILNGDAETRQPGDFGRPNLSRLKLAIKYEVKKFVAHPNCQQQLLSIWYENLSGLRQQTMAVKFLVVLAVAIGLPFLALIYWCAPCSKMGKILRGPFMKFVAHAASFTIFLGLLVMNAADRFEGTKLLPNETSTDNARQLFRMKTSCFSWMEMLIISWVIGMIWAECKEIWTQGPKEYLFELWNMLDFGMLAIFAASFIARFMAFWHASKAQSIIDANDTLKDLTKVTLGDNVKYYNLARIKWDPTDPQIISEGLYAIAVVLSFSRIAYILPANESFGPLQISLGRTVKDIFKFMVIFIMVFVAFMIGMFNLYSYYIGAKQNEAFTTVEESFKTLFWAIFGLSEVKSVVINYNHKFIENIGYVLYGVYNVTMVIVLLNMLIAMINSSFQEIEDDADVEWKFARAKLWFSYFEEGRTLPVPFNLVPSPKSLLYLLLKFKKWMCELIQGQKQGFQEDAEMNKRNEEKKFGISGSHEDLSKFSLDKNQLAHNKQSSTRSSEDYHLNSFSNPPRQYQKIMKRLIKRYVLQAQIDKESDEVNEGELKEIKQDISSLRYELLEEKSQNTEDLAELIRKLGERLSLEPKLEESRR
SMILES,outcome [1],outcome [2],outcome [3],outcome [4],inhibition [5],outcome [6],outcome [7],outcome [8],outcome [9],outcome [10],outcome [11],outcome [12],inhibition [13],outcome [14],outcome [15],outcome [16],outcome [13],inhibition [6],outcome [5],inhibition [9]
CCC(C)NCCOCCOc1ccccc1-c1ccccc1 (stereo unspecified),inactive,inactive,inactive,inactive,77% (active),inactive,inactive,inactive,inactive,inactive,inactive,inactive,36.9% (active),inactive,inactive,inactive,–,–,–,–
COc1ccc(-n2c3c(cc(C(=O)NCc4ccco4)c2=O)C(=O)CC(C)(C)C3)cc1,inactive,inactive,inactive,inactive,53% (active),inactive,inactive,inactive,inactive,inactive,inactive,inactive,–,inactive,inactive,inactive,inactive,–,–,–
c1ccc(Cn2c(CN3CCCC3)nc3ccccc32)cc1,inactive,inactive,inactive,inactive,96% (active),–,inactive,inactive,inactive,inactive,inactive,inactive,18% (active),inactive,inactive,inactive,–,67% (active),–,–
COCCn1c(SCc2cc(C(C)=O)ccc2OC)nc2cc(Cl)ccc2c1=O,inactive,inactive,inactive,inactive,78% (active),inactive,inactive,inactive,inactive,inactive,inactive,inactive,–,inactive,inactive,inactive,inactive,–,–,–
COc1ccc(C(=O)Nc2nc(-c3cccs3)cs2)cc1,inactive,inactive,inactive,inactive,85% (active),inactive,inactive,inactive,inactive,inactive,inactive,inactive,36.4% (active),inactive,inactive,inactive,–,–,–,–
Cn1c(NCc2ccccc2O)nc2ccccc21,inactive,inactive,inactive,inactive,62% (active),inactive,inactive,inactive,inactive,inactive,inactive,inactive,–,inactive,inactive,inactive,inactive,–,–,–
Cc1ccc(Oc2ccccc2/C=N/O)cc1,inactive,inactive,inactive,inactive,89% (active),inactive,inactive,inactive,inactive,inactive,inactive,inactive,10.1% (active),inactive,inactive,inactive,–,–,–,–
Cc1ccc2c(c1)N(C(=O)CCC(=O)Nc1ccccc1Br)CC(C)O2 (stereo unspecified),inactive,inactive,inactive,inactive,90% (active),–,inactive,inactive,inactive,inactive,inactive,inactive,31.8% (active),inactive,inactive,inactive,–,46% (active),–,–
CN(Cc1ccccc1)C(=O)CSc1nnc(-c2ccco2)n1-c1ccccc1,inactive,inactive,inactive,inactive,71% (active),–,inactive,inactive,inactive,inactive,inactive,inactive,–,inactive,inactive,inactive,inactive,43% (active),–,–
CCC(C)[C@H](Nc1nc(-c2ccccc2)nc2c1oc1ccccc12)C(=O)O (stereo partly specified),inactive,inactive,inactive,inactive,89% (active),inactive,inactive,inactive,inactive,inactive,inactive,inactive,–,inactive,inactive,inactive,inactive,–,–,–
O=[N+]([O-])c1cccc(N(CC(O)CN2CCCC2)S(=O)(=O)c2ccccc2)c1 (stereo unspecified),inactive,inactive,inactive,inactive,101% (active),inactive,inactive,inactive,inactive,inactive,inactive,inactive,–,inactive,inactive,inactive,inactive,–,–,–
O=C1Nc2cc(C(=O)NCCCN3CCOCC3)ccc2S/C1=C/c1ccccc1F,inactive,inactive,inactive,inactive,–,inactive,inactive,inactive,inactive,inactive,inactive,inactive,–,inactive,inactive,inactive,inactive,–,inactive,–
CN1CCN(c2nc(-c3cccnc3)nc3scc(-c4ccccc4)c23)CC1,inactive,inactive,inactive,inactive,–,inactive,inactive,inactive,inactive,inactive,inactive,inactive,–,inactive,inactive,inactive,inactive,–,inactive,–
O=C(CN1CCCCC1)N=Nc1c(O)[nH]c2ccccc12,inactive,inactive,inactive,inactive,80% (active),inactive,inactive,inactive,inactive,inactive,inactive,inactive,33.5% (active),inactive,inactive,inactive,–,–,–,–
CNCc1c(OCc2ccccc2)ccc2ccccc12,inactive,inactive,inactive,inactive,92% (active),inactive,inactive,inactive,–,inactive,inactive,inactive,34.9% (active),inactive,inactive,inactive,–,–,–,46% (active)
CCN(CC)C(=O)C1CCCN(Cc2cccc(Oc3ccccc3)c2)C1 (stereo unspecified),inactive,inactive,inactive,inactive,93% (active),–,inactive,inactive,inactive,inactive,inactive,inactive,25.7% (active),inactive,inactive,inactive,–,53% (active),–,–

SMILES,outcome [1],outcome [2],outcome [3],outcome [4],inhibition [5],outcome [6],outcome [7],outcome [8],outcome [9],outcome [10],outcome [11],outcome [12],inhibition [13],outcome [14],outcome [15],outcome [16],outcome [13],inhibition [6],outcome [5],inhibition [9]
CN(C)CCCN(Cc1cc2cc3c(cc2[nH]c1=O)OCO3)C(=S)NCc1ccco1,inactive,inactive,inactive,inactive,93% (active),–,inactive,inactive,inactive,inactive,inactive,inactive,26.8% (active),inactive,inactive,inactive,–,69% (active),–,–
Cc1cccc(Cn2c(C(C)(C)C)cc3cccnc32)c1,inactive,inactive,inactive,inactive,95% (active),–,inactive,inactive,–,inactive,inactive,inactive,19.4% (active),inactive,inactive,inactive,–,72% (active),–,59.5% (active)
COc1ccc(Nc2cc(C)nc3ccc(OC)cc23)cc1,inactive,inactive,inactive,inactive,91% (active),inactive,inactive,inactive,–,inactive,inactive,inactive,–,inactive,inactive,inactive,inactive,–,–,29.5% (active)
Cc1ccc(C(C)(C)C)cc1S(=O)(=O)Nc1nc2ccccc2nc1Cl,inactive,inactive,inactive,inactive,–,inactive,inactive,inactive,inactive,inactive,inactive,inactive,6.84% (active),inactive,inactive,inactive,–,–,inactive,–
N#Cc1c(N)sc2c1CCCCCC2,inactive,inactive,inactive,inactive,94% (active),–,inactive,inactive,inactive,inactive,inactive,inactive,32.3% (active),inactive,inactive,inactive,–,44% (active),–,–
CCOc1cc(CNCc2cccs2)ccc1OCC(=O)NC(C)(C)C,inactive,inactive,inactive,inactive,98% (active),–,inactive,inactive,inactive,inactive,inactive,inactive,–,inactive,inactive,inactive,inactive,49% (active),–,–
CCCCn1c(SCC(=O)OCC)nc2c(sc(=S)n2-c2ccccc2OC)c1=O,inactive,inactive,inactive,inactive,94% (active),inactive,inactive,inactive,inactive,inactive,inactive,inactive,14% (active),inactive,inactive,inactive,–,–,–,–
CC(C)NCC(O)COCCOc1ccc(C(C)(C)C)cc1 (stereo unspecified),inactive,inactive,inactive,inactive,97% (active),–,inactive,inactive,inactive,inactive,inactive,inactive,28.6% (active),inactive,inactive,inactive,–,59% (active),–,–
Cc1cc(-c2csc3ncnc(N4CCN(C)CC4)c23)cc(C)c1C,inactive,inactive,inactive,inactive,84% (active),–,inactive,inactive,inactive,inactive,inactive,inactive,16.6% (active),inactive,inactive,inactive,–,49% (active),–,–
Cc1ccc(Nc2cc(C)nc3c(C)cccc23)cc1,inactive,inactive,inactive,inactive,–,–,inactive,inactive,–,inactive,inactive,inactive,35.3% (active),inactive,inactive,inactive,–,54% (active),inactive,22% (active)
COc1ccc(C(CNC(=O)c2oc3ccc(F)cc3c2C)N2CCCCC2)cc1 (stereo unspecified),inactive,inactive,inactive,inactive,98% (active),inactive,inactive,inactive,inactive,inactive,inactive,inactive,–,inactive,inactive,inactive,inactive,–,–,–
Cc1ccc(C(=O)NC(=S)Nc2c(C)ccc3nsnc23)cc1,inactive,inactive,inactive,inactive,86% (active),–,inactive,inactive,inactive,inactive,inactive,inactive,18.1% (active),inactive,inactive,inactive,–,45% (active),–,–
CCOC(=O)C1(Cc2cccc(OC)c2)CCN(Cc2cccc(O)c2)CC1,inactive,inactive,inactive,inactive,84% (active),–,inactive,inactive,inactive,inactive,inactive,inactive,–,inactive,inactive,inactive,inactive,43% (active),–,–
CC(C)Sc1nc2sc3c(c2c2nnc(SCC(=O)NCc4ccco4)n12)CCCC3,inactive,inactive,inactive,inactive,78% (active),inactive,inactive,inactive,inactive,inactive,inactive,inactive,16.9% (active),inactive,inactive,inactive,–,–,–,–
OCCNCc1cc(Br)ccc1OCc1ccc(F)cc1,inactive,inactive,inactive,inactive,94% (active),–,inactive,inactive,inactive,inactive,inactive,inactive,21.1% (active),inactive,inactive,inactive,–,45% (active),–,–
